Screens (PubChem BioAssay)
This is a sample that favours compounds with a hit; in the whole collection about 7.1% have one here.
PINK1 modulator: A Quantitative High throughput Screen to Identify Chemical Modulators of PINK1 Expression. PINK1 immunofluorescence, high-content cytometry, 24 h. Potency, µM (highest dose often 76.6 µM), inactives show at the highest dose activation (PINK1 increase), actives largely listed as activators. hit rate 0.2% among 410,000; active = well fitted activation curve with a large enough effect; inconclusive = small, poorly fitted or top-dose-only effect; cell line not stated here; also: potency is read from the fitted curve at half-maximal effect; % of control where 0% means no effect; nearly all actives have a fitted effect of over 65% in size
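Fluorescence from anti-PINK1 antibody, together with nuclear and cell stains, was scanned on a laser-scanning cytometer. Before staining, stable-line cells were incubated 24 hours with compounds at 5 concentrations; primary antibody 12 h at 10 degrees C.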
MCF10A rerep: A quantitative high throughput screen for small molecules that induce DNA re-replication in MCF 10a normal breast cells; Potency, µM (series often up to 46.1 µM), inactives show top-dose activity, positive = re-replication, actives largely listed as activators; MCF 10A DNA re-replication, Hoechst nuclear intensity, 48 h; hit rate 2.9% among 350,000; also: potency is read from the fitted curve at half-maximal effect; % of control where 0% means no effect; nearly all actives have a fitted effect of over 50% in size
IL1B secr inh: qHTS for Inhibitors of Inflammasome Signaling: IL-1-beta AlphaLISA Primary Screen. THP-1 LPS/ATP IL-1B secretion, AlphaLISA, 16 h; hits give low values. activity change, % at 57.5 µM. hit rate 4.7% among 360,000; in the data active = activity change below about -50%; inconclusive = mostly about -30% to -49%; also: % is scaled to controls: 0 for no effect and ±100 for the full control effect
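Secreted IL-1B measured by AlphaLISA bead assay after 16 h compound exposure of THP-1 cells; compounds (final up to 57.5 uM) added 1 h before LPS (250 ng/mL) and ATP (1.25 mM) stimulation; lower signal means less secretion.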
SW480 rereplic: A quantitative high throughput screen for small molecules that induce DNA re-replication in SW480 colon adenocarcinoma cells; SW480 DNA re-replication, Hoechst DNA content imaging, 48 h; Potency, µM (top dose mostly 46.1 µM), inactives show top-dose re-replication activation, usual class: activators; hit rate 1.8% among 340,000; AID 624297, 2012; also: potency is read from the fitted curve at half-maximal effect; % of control where 0% means no effect; nearly all actives have a fitted effect of over 55% in size
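Hoechst fluorescence of nuclei (405 nm excitation, 500-530 nm emission) measured by plate-scanning imager after 48 hr compound exposure at 37 C; re-replication scored as increased number of nuclei with elevated intensity.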
ATXN2 expr inh: Primary qHTS for Inhibitors of ATXN expression | HEK-293 ATXN2-luciferase reporter, luminescence, 24 h | Potency, µM (titrated, usually from 57 µM), for inactives: at the top dose activity change, negative = inhibition, most hits filed as inhibitors | hit rate 0.72% among 360,000 | AID 1745845, 2022; also: potency is read from the fitted curve at half-maximal effect; % is scaled to controls: 0 for no effect and ±100 for the full control effect; nearly all actives have a fitted effect of over 55% in size
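ATXN2-luciferase reporter cells (luciferase flanked by upstream and downstream ATXN2 gene portions) were treated 24 h at 37 °C with compounds at up to 57 uM. SteadyGlo luminescence gave expression; GF-AFC fluorescence gave viability.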
ATXN viability: Viability Counterscreen for Primary qHTS for Inhibitors of ATXN expression. S2 cells (HEK-293 line with an ATXN2-luciferase reporter) viability, CellTiter-Fluor protease fluorescence, 24 h. Potency, µM (doses to about 56.7 µM), hits mostly cytotoxic. hit rate 0.49% among 400,000. AID 651635, 2014; also: potency is read from the fitted curve at half-maximal effect; nearly all actives have a fitted effect of over 40% in size
* marks the source's active call; other numbers are inactive results; i = inactive; ? = inconclusive; nt = not tested or not shown; [ ] = dose if it differs, or a comment. Unless noted, calls follow the shape of the dose curve; as a rule, active = well fitted curve in the direction sought with a large enough effect; inconclusive = small, poorly fitted or top-dose-only effect, or another doubt; inactive = no such curve, though single readings can be large; an effect the other way counts as inactive or inconclusive.

SMILES | PINK1 modulator | MCF10A rerep | IL1B secr inh | SW480 rereplic | ATXN2 expr inh | ATXN viability
Cc1ccc(C(=O)Nc2ccccc2C(N)=O)o1 | -11%[38.3 µM] | 1% | -10 | 0% | 20% | i
COc1ccc(CN2CCN(CC(O)Cn3c4ccccc4c4ccccc43)CC2)cc1 (stereo unspecified) | -1% | ? | -57* | ? | ? | ?
O=C1/C(=C/c2cccc([N+](=O)[O-])c2)CCc2ccccc21 | -4% | ? | -121* | ? | -12% | i
O=c1c2ccccc2n(CC(O)CN2CCCCC2)c2ccccc12 (stereo unspecified) | -1% | 21µM* | nt | 7.3µM* | ? | nt
COc1ccc([C@H]2CC(=O)C=C(c3cccc(C(C)C)c3)C2)cc1OC | 15% | ? | -51* | 4% | -35% | ?
Cc1ccc(OCCC(=O)Nc2ccc(F)c(Cl)c2)cc1 | 9% | -5% | 0 | -2% | 10% | i
Cc1ccc2c(c1)c1c(n2CC(O)CN2CCCCC2C)CCCC1 (stereo unspecified) | 2% | ? | 0 | 18µM* | -10% | i
N=c1c(C(=O)NCc2ccc(F)cc2)cc2c(=O)n3ccccc3nc2n1CC1CCCO1 (stereo unspecified) | 1% | ? | 22 | 2.9µM* | 3% | nt
COc1ccc(/C=N/NC(=O)c2ccncc2)cc1CN1CCOCC1 | 0% | -21% | nt | -40% | 1% | nt
O=C1NC(O)CCN1[C@@H]1O[C@H](CO)[C@H](O)[C@H]1O (stereo partly specified) | nt | nt | nt | nt | 0% | nt
COc1ccc(CN2CCOc3ccc(C(O)c4cccnc4)cc3C2)c(OC)c1OC (stereo unspecified) | 0% | nt | nt | nt | nt | i
Cc1ccc(S(=O)(=O)N2CCN(C(=O)COC(=O)CNC(=O)c3ccc(Cl)cc3Cl)CC2)cc1 | 1% | 0% | 7 | 2% | 1% | i
Clc1ccc(-c2cc3ccccc3[nH]2)cc1 | 1% | 17% | -5 | 11% | 36% | ?
COc1ccccc1OCC(=O)Nc1cc(S(=O)(=O)N2CCOCC2)ccc1N1CCCCC1 | 3% | 15% | -55* | 6% | 0% | i
Cc1ccc(CN(Cc2ccco2)C(=O)c2ccccc2Cl)o1 | 0% | nt | nt | nt | nt | nt
CC(=O)Nc1ccc(CNc2nc3cc(-c4ccc(F)cc4)sc3c(=O)n2C)cc1 | 7% | nt | -2 | nt | 13% | ?
Cc1ccc(S(=O)(=O)c2ccc([N+](=O)[O-])cn2)cc1 | 1% | ? | -105* | 8% | ? | nt
Oc1c(C(c2ccc(Cl)cc2Cl)N2CCN(Cc3ccccc3)CC2)sc2nc(-c3ccco3)nn12 (stereo unspecified) | 1% | nt | nt | nt | -9% | ?
COc1ccccc1CC(=O)Nc1ccc([N+](=O)[O-])cc1O | 40µM* | ? | -63* | -5% | ? | i
O=C(O)c1ccc(N/N=C/C=C/c2ccccc2)cc1 | -1% | 15µM* | -14 | -5% | 40% | i
CCCCN1C(=O)C(=O)c2cc(Cl)ccc21 | -1% | 23µM* | 38 | ? | ? | ?
CCOc1ccc(-c2cn[nH]c2N)cc1 | 6%[38.3 µM] | 18µM* | 34 | ? | 6% | ?
CCCCCC(=O)N1CC2(CC(c3cccc(NC(=O)COc4ccc(Cl)cc4)c3)=NO2)C[C@@H]1C(N)=O (stereo partly specified) | 2% | ? | -67* | 1% | ? | ?
Cc1ccc(Cn2c(CCCNC(=O)c3ccco3)nc3ccccc32)cc1 | 0% | nt | nt | nt | -17% | i
Cc1ccc2c(c1)C(=O)C(=O)N2Cc1ccc(Br)cc1 | -1% | ? | 54 | 18µM* | -36% | ?
SMILES | PINK1 modulator | MCF10A rerep | IL1B secr inh | SW480 rereplic | ATXN2 expr inh | ATXN viability
N#Cc1ccc(-c2cccnc2)nc1SCC(=O)Nc1sc2c(c1C#N)CCC2 | ? | 11% | 5 | 8% | -11% | i
CC(=O)N1N=C(c2ccc(Br)cc2)CC1c1ccc(Br)cc1 (stereo unspecified) | -1% | nt | 30 | nt | nt | i
CCCCCN1CC(=O)N2Cc3[nH]c4ccccc4c3C[C@H]2C1=O | 0% | 4% | -59* | -3% | -5% | i
C=CCOc1ccc(/C=C2\SC(N)=NC2=O)cc1OC | 0% | 2% | -13 | 0% | 25% | i
Cc1ccc2nc(NC(=O)c3ccc(OCC4CCCO4)cc3)sc2c1 (stereo unspecified) | 1% | 21% | -110* | -2% | -44% | i
CCCCN(CCCC)Cc1ccc(C(=O)NNC(=O)Nc2ccc(Cl)cc2)o1 | 3% | 13% | -57* | ? | -15% | ?
C=CCN1C(=O)N/C(=C/c2ccc(N3CCOCC3)o2)C1=O | nt | 5.8µM* | nt | 5.8µM* | nt | nt
O=C1/C(=C/Nc2ccc3c(c2)OCO3)CCc2ccccc21 | ? | ? | -2 | ? | 6% | i
O=C(CSc1nc(C2CCCCC2)nc2ccccc12)NCc1ccco1 | 5% | 26% | -82* | 0% | -3% | i
O=C(NCC1(N2CCOCC2)CCCCC1)c1cnn(-c2nccc(-c3cccs3)n2)c1C1CC1 | 2% | nt | nt | nt | nt | i
COc1ccc(NC(=O)Nc2cccc(OCc3cc(=O)n4cccc(C)c4n3)c2)c(OC)c1 | 0% | nt | nt | nt | nt | nt
C=C1C(=O)OCC2C(C(=O)O)=CC3C(C)C(C)=CC123 (stereo unspecified) | -2% | nt | -70* | nt | nt | ?
N#Cc1c(O)c2c(-c3ccc(-c4ccccc4O)cc3)csc2[nH]c1=O | nt | nt | nt | nt | -9% | nt
Oc1nc(Nc2ccccc2)sc1/C=C1\C=Nc2ccccc21 | 1% | 21µM* | 32 | 16% | nt | ?
COC(=O)C1=C(C)NC(C)=C(C(=O)OC(C)(C)CN(C)CCC(c2ccccc2)c2ccccc2)C1c1cccc([N+](=O)[O-])c1 (stereo unspecified) | nt | 15% | nt | 12µM* | ? | ?
CN(Cc1ccccc1)C(=O)c1ccc([N+](=O)[O-])o1 | 12% | 16µM* | ? | 6.5µM* | nt | i
COCC(C)NC(=O)c1ccccc1OC(C)=O (stereo unspecified) | 4% | 10% | 1 | -6% | -13% | ?
Cn1cnc([N+](=O)[O-])c1NCc1ccccc1 | 0% | 1% | 10 | -13% | nt | i
O=C(COC(=O)C1CC1)NCCc1ccc(Cl)cc1 | 0% | 1% | -20 | 3.7µM* | 2% | i
